Source: PubChem BioAssay
In the library only some 3.3% were active in any assay of this set; here they are far more common.
ABHD5 PLIN5 PPI – ABHD5-PLIN5 protein interaction inhibition; Q00G26+Q8WTS1; Split G. princeps luciferase complementation, luminescence, 4 h; inhibition, % at 4 µM; 0.78% of 360,000 active;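 active = inhibition above the mean inhibition across every tested compound plus 3 SD, cut at about 22% in these data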;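 also: 0% = DMSO only wells and the 100% control is not disclosed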
NOD2-RIPK2 inh – blocks binding of human NOD2 to RIPK2; inhibition, % at 4.98 µM; CHO BLA complementation NOD2-RIPK2, CCF4 ratio; AID 624267; O43353; 0.38% of 360,000 active; in the data active = inhibition above about 21%;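 also: 0% = vehicle only and 100% = reference blocker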
TLR4 MyD88 comp – TLR4-MyD88 interaction inhibition in cells; HeLa CL3-4 TLR4/MyD88 BLA complementation, FRET ratio; AID 861; 0.18% of 200,000 active; inhibition, % at 8.4 µM; in the data active = inhibition above about 25%;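 also: 0% = vehicle and 100% = reference inhibitor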
rCAG binder – binds r(CAG) RNA repeats; r(CAG) RNA repeat, TO-PRO-1 dye displacement fluorescence; inhibition, % at 3 µM; 1.3% of 370,000 active; AID 651821;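 active = inhibition above the plate cutoff, the mean of all test compounds on that plate plus 3 SD, cut at about 35% in these data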;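 also: 0% = DMSO alone and 100% = 100 µM mitoxantrone as full dye displacement; higher means more dye released from RNA so lower well fluorescence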
TLR9-MyD88 block – TLR9-MyD88 interaction inhibition; Q9NR96+Q99836; CHO BLA complementation TLR9-MyD88, CCF4 FRET ratio; inhibition, % at 4.98 µM; 0.21% of 340,000 active; AID 504734;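 active = inhibition above the mean over all tested compounds plus 3 SD, cut at about 21% in these data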;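 also: 0% = DMSO only wells and 100% = clavulanate BLA inhibitor control wells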
PRMT1 inh – inhibitors of human PRMT1. inhibition, % at 2.79 µM. recombinant PRMT1, activity-based probe fluorescence polarization. 1.3% of 370,000 active;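 active = inhibition above about 21% made by adding two undisclosed values, limit read from the data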
rCAG binder conf – r(CAG) RNA repeat binding, confirmation. shares compounds with rCAG binder. TO-PRO-1 dye displacement fluorescence. inhibition, % at 3 µM. 70% of 4,300 active. AID 652065;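 active = inhibition above a per-plate cutoff, the mean inhibition of sample wells plus 3 SD, cut at about 35% in these data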;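 also: loss of TO-PRO-1 fluorescence as compound displaces dye from 1x1 AA loop RNA; 0% = DMSO only wells and 100% = 100 µM mitoxantrone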
DNA CAG counter – disrupts DNA CAG TO-PRO-1 complex, flagging rCAG hits. shares compounds with rCAG binder. d(CAG) DNA oligo TO-PRO-1 dye displacement, fluorescence. inhibition, % at 3 µM. 94% of 4,300 active;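 active = inhibition above its plate's cutoff, the mean test-well inhibition plus 3 SD, cut at about 4.8% in these data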;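 also: 0% = DNA dye mix with DMSO and 100% = 100 µM mitoxantrone; hits displace the dye from DNA and so lower well fluorescence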
dCAG dye DR – disrupts DNA CAG TO-PRO-1 complex in dose response. DNA CAG/GTC duplex TO-PRO-1 dye displacement fluorescence. 20% of 250 active. IC50, µM. AID 686960. shares compounds with rCAG binder; in the data active = IC50 below about 10 µM
* = called active by the depositor; i = inactive; x = no result given.

SMILES | ABHD5 PLIN5 PPI | NOD2-RIPK2 inh | TLR4 MyD88 comp | rCAG binder | TLR9-MyD88 block | PRMT1 inh | rCAG binder conf | DNA CAG counter | others
O=C(Cn1cc(COc2ccc(-n3cccc3)cc2)nn1)NS(=O)(=O)c1ccccc1C(F)(F)F | 0.4 | 3.3 | x | 64.0* | x | 17.1 | 65.4* | 18.2*
O=C(N/N=C/c1c(O)n(-c2ccccc2Cl)c(=O)c2ccccc12)c1cccnc1 | 10.5 | 15.4 | 16.7 | 46.9* | 16.2 | 2.8 | 29.8 | 8.0*
O=C(Nc1ccc(Cl)cc1)c1cc2c(cc1O)[nH]c1ccccc12 | -5.5 | 9.8 | x | 90.6* | 7.3 | 4.5 | 85.1* | 53.3*
COC(=O)Cc1c(C(=O)OC)nnn1-c1ccc(OC)cc1 | -10.4 | -1.6 | 10.9 | -0.8 | -3.4 | 1.7 | x | x
O=C(NC1CC1)C1Nc2ccc(OC(F)(F)F)cc2C2C=CCC12 (centres undefined) | 3.5 | -0.1 | x | 42.5* | -9.8 | 21.6* | 1.6 | -0.4
O=C(N/N=C/c1c(O)n(Cc2ccccc2)c(=O)c2ccccc12)c1cccnc1 | -1.9 | 19.0 | 5.0 | 69.3* | 20.5 | -3.2 | 63.7* | 24.8*
C/C(=C\c1cccc(Cl)c1Cl)C(=O)c1c(C)cc(C)[nH]c1=O | -0.7 | 12.2 | x | -2.2 | -8.2 | 1.3 | x | x
O=C(Cc1ccc(Cl)c(Cl)c1)Nc1ccc2[nH]c(=O)[nH]c2c1 | 3.8 | 5.2 | -3.8 | 3.2 | 7.6 | -4.2 | x | x
COc1nc(N/N=C/c2ccc(-c3ccccc3[N+](=O)[O-])o2)nc(N2CCOCC2)n1 | -15.4 | -0.4 | 0.9 | 1.2 | -1.0 | 0.7 | x | x
Cc1cc(NS(=O)(=O)c2ccc(NC(=O)CCCOc3cccc(C)c3C)cc2)no1 | -1.2 | 2.7 | x | 63.1* | -2.0 | 3.1 | 62.2* | 16.9*
CCC(Oc1ccccc1)C(=O)Nc1ccc(S(=O)(=O)Nc2cnc3ccccc3n2)cc1 (centres undefined) | 3.4 | -10.6 | -7.4 | 58.3* | -11.1 | -1.3 | 45.9* | 13.2*
Cc1cc(C=C2C(=O)c3ccccc3C2=O)c(C)n1-c1cccc(C(=O)O)c1 | 3.3 | -10.7 | 6.3 | 56.5* | 7.2 | 2.6 | 50.8* | 14.6*
O=C(Nc1ccccc1)n1cc(-c2ccccn2)c(N2CCOCC2)n1 | 7.2 | -11.4 | 4.4 | 3.1 | 0.4 | 2.9 | x | x
O=C(O)c1ccc(N/N=C/c2ccc(-c3ccc(Br)cc3)o2)cc1 | 1.1 | -4.3 | x | 48.7* | -5.0 | 8.0 | 49.4* | 14.0*
CC(C)(C)c1ccc(S(=O)(=O)N2CC(C(=O)O)Oc3ccc(Cl)cc32)cc1 (centres undefined) | -1.4 | -11.6 | x | 62.9* | -0.3 | -1.2 | 63.3* | 25.7*
COc1ccccc1/C=C1\SC(=S)N(NS(=O)(=O)c2ccccc2)C1=O | -0.9 | -0.8 | x | 69.0* | -6.5 | 0.1 | 69.1* | 22.3*
COc1cccc2cc(C(=O)C3=C(O)C(=O)N(c4cc(C)on4)C3c3cccs3)oc12 (centres undefined) | 9.1 | -7.6 | x | 43.8* | 2.4 | 4.4 | 61.7* | 26.6*
Cc1ccc(NS(=O)(=O)c2cc(NC(=O)c3cc(=O)[nH]c(=O)[nH]3)ccc2Cl)c(C)c1 | 6.3 | -9.6 | x | 53.7* | 5.4 | -5.3 | 60.7* | 19.5*
Cc1nc(N(C)Cc2ccccc2)c2nnn(Cc3ccccc3)c2n1 | -5.5 | -1.1 | -13.0 | 0.7 | 2.8 | -2.2 | x | x
O=C(Nc1ccc(S(=O)(=O)Nc2nccs2)cc1)c1nn(-c2ccccc2)ccc1=O | -12.4 | -5.7 | x | 42.9* | -8.8 | 3.9 | 55.4* | 25.8*
Clc1ccc(Oc2nc3c(Cl)cccc3s2)cc1Cl | 2.9 | -10.5 | x | 2.6 | 1.1 | -4.5 | x | x
O=C(NC(=S)Nc1cccc([N+](=O)[O-])c1)c1ccco1 | -6.5 | 6.1 | 1.9 | 0.6 | -12.9 | -2.6 | x | x
COc1ccc(NC(=O)CSc2nc(-c3ccco3)nc3cc(=O)[nH]n23)cc1Cl | 2.1 | -0.6 | x | 54.4* | 2.6 | 0.7 | 35.7* | 13.8*
CCOC(=O)C1Nc2ccc(OC(F)(F)F)cc2C2C=CCC12 (centres undefined) | 10.9 | 0.9 | x | 40.1* | 1.9 | 13.3 | 17.4 | 6.1*
